Screening results: PubChem, several laboratories
PERK inh = inhibitors of human PERK kinase | CHO PERK-DD fusion, SEAP luminescence translation reporter | hit rate 0.17% among 220,000 | inhibition, % at 5.6 µM | AID 1416;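 active = inhibition above the mean inhibition of all tested compounds plus 3 SD, set separately per screening campaign, cut at about 2.9% in these data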;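 also: PERK kinase domain activated by AP20187 dimerizer at 100 nM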
PABP polyA inh = blocks human PABP binding to poly(A) RNA; inhibition, % at 35 µM; AID 2014; hit rate 1% among 290,000; P11940; fluorescence polarization;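 also: calls also rest on retests at 20 µM and on dose response follow-up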
PABP1 MLLE inh = inhibitors of microRNA-mediated deadenylation, human PABP1 MLLE binding; inhibition, % at 20 µM; GST-MLLE / FITC-PAM2 fluorescence polarization; hit rate 0.36% among 360,000; AID 588489; P11940; in the data active = inhibition above about 35%, passing the limit was not always enough
eIF4H FP inh = inhibitors of RNA binding by human eIF4H; AID 2012; eIF4H fluorescence polarization binding assay; hit rate 0.94% among 290,000; Q15056; inhibition, % at 35 µM;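 also: calls also rest on retests at 20 µM and on dose response follow-up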
GRK2 inh = blocks RNA aptamer binding to human GRK2; inhibition of aptamer binding, % at 10 µM; hit rate 0.59% among 330,000; bead flow cytometry, FAM-aptamer displacement from GRK2; P25098;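 active = inhibition of aptamer binding above 40%, roughly 3 SD of noise, on plates passing a quality check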;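 also: median bead fluorescence of bound FAM aptamer so fluorescent compounds give negative values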
GRK2 CP1 = confirmation of human GRK2 inhibitors displacing RNA aptamer; aptamer displacement, % at 10 µM; bead-bound GRK2, FAM-aptamer displacement, flow cytometry; AID 504451; shares compounds with GRK2 inh; hit rate 4% among 2,000;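 active = aptamer displacement above 40%, near three times the noise of non-fluorescent compounds, on plates passing quality checks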;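 also: negative values mostly reflect intrinsic compound fluorescence rather than true enhancement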
Aptamer quench = quenches fluorescent RNA aptamer, GRK2 hit artifact. shares compounds with GRK2 inh. Fluorescent RNA aptamer beads, quenching, flow cytometry; hits give high values. fluorescence change (kMESF span), kMESF (test concentration not listed). 110 tested, under 10 active;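 active = compounds whose bead fluorescence drops by more than 37 kMESF across the dose range, marking them as dye quenchers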
Aptamer quench SP = quenches fluorescent RNA aptamer, GRK2 hit artifact; shares compounds with GRK2 inh; Carboxyfluorescein RNA aptamer on beads, flow cytometry quenching; hits give low values; fluorescence response (% of DMSO), % at 10 µM; 2,000 tested, under 10 active;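 active = compounds that quench the bead-bound fluorescent RNA probe, cutting fluorescence to under half of the solvent control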;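 also: counterscreen run without GRK2 so only probe quenching by compound is measured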
GRK2 CP2 = confirmation of human GRK2 inhibitors binding RNA aptamer site | shares compounds with GRK2 inh | bead-bound GRK2, FAM-aptamer displacement, flow cytometry | inhibition of aptamer binding, % at 10 µM | 360 tested, under 10 active | AID 504782;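 active = inhibition of aptamer binding above 40%, about triple the noise seen with nonglowing compounds, on plates passing quality control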;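 also: negative values mostly come from compounds that fluoresce themselves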
FAM quench SP = counter-screen for GRK2 binding hits: quenchers of fluorescent RNA aptamer | shares compounds with GRK2 inh | carboxyfluorescein RNA aptamer beads, flow cytometry quenching; hits give low values | fluorescence response vs DMSO, % at 10 µM | 360 tested, under 10 active | AID 588494;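 active = response vs DMSO under 50%, meaning signal dropped by over half, treated as fluorescence quencher; inconclusive = no clear call, values can overlap the other calls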;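 also: labelled aptamer on streptavidin beads without GRK2 as a quench counter-screen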
FAM quench DR = aptamer fluorescence quenching in GRK2 powder counter-screen; AID 588496; fluorescence ratio to DMSO, % at 11.1 µM; shares compounds with GRK2 inh; 35 tested, under 10 active; Bead-bound FAM RNA aptamer fluorescence quenching, flow cytometry; hits give low values;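 active = compounds that dim the fluorescent label, raw bead signal shifting by over 33 units between lowest and highest dose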
Numbers stand for hits; 0 = inactive; ? = inconclusive; - = not tested or not shown. Rows were chosen to be rich in hits. Some 1.9% of all compounds tested hit in one or more screens of this group. Unless noted, no rule for the calls is given here.

SMILES	PERK inh	PABP polyA inh	PABP1 MLLE inh	eIF4H FP inh	GRK2 inh	GRK2 CP1	Aptamer quench SP	others
CCN1/C(=C/c2ccc3cc(C)ccc3[n+]2CC)Sc2ccccc21	0	0	0	0	55	0	0
Cc1c(C(=O)N2CCN(c3ccccn3)CC2)cccc1[N+](=O)[O-]	0	0	0	0	0	0	0
O=C(Nc1cccc2ccccc12)c1ccc2sc([C@@H]3O[C@H](CO)[C@H](O)[C@H](O)[C@H]3O)nc2c1	-	-	0	-	-	-	-
COc1cc(C(=O)NCCCN2CCCC2=O)cc(OC)c1OC	0	0	0	0	94.0	0	0
O=C(O)C1CC(=O)N(c2ccc3c(c2)OCCO3)C1 (stereo not drawn)	0	0	0	0	61.0	40.2	0	Aptamer quench=0;FAM quench DR=0
Cc1c(C)c2ccc(OC(C)C(=O)NCCCN3CCOCC3)c(C)c2oc1=O (stereo not drawn)	-	0	0	0	0	0	0
COC(=O)c1[nH]c2ccc(C)cc2c1NC(=O)CN1CCCc2ccccc21	0	0	0	0	89	0	0
Cc1ccc(OCCSc2nc3ccccc3n2CC(=O)O)cc1C	-	0	0	0	0	-	-
Cc1ccc(NC(=O)COC(=O)C2(CC(=O)NC(C)(C)C)CCCC2)cc1C	-	-	0	-	0	0	0
Cc1ccc(-c2cc(N)n(-c3ccc(C)cc3)n2)cc1	0	0	0	0	0	-	-
COC(=O)c1ccccc1NC(=O)CSc1nnc(-c2cccnc2)n1N	0	0	0	0	0	-	-
CCOc1ccc(CCNC(=O)c2nnc(CS(=O)(=O)c3ccccc3)o2)cc1OCC	-	0	0	0	0	-	-
CC(C)(C)c1ccc(NC(=O)COC(=O)c2ccc(NS(=O)(=O)c3ccc(F)c(F)c3)cc2)cc1	0	0	0	0	0	-	-
Cc1ccc(N=Nc2c(N)[nH]n3c(=O)c4c(nc23)CCCC4)cc1	0	0	-	0	-	-	-
CCOc1cc(N2CCOCC2)c(OCC)cc1NC(=O)c1ccc(OC)c(S(=O)(=O)N2CCOCC2)c1	-	-	0	-	0	0	0
O=C(c1cccc(S(=O)(=O)N2CCc3ccccc32)c1)N1CCN(c2ccccc2)CC1	-	-	0	-	-	0	0
CCCCCn1c(C)c2c(OCC)cccc(=O)c2c1C	0	0	0	0	0	-	-
COC(=O)c1sc2ncn(N)c(=O)c2c1C	0	0	-	0	42	0	0
Cc1ccccc1CNS(=O)(=O)c1c(C(=O)N2CCCCC2)c(C)n(C)c1C	-	0	0	0	0	-	-
CCN(C(=O)COC(=O)c1cc(=O)[nH]c2ccccc12)C1CCS(=O)(=O)C1 (stereo not drawn)	0	0	0	0	49	0	0
O=C(c1ccccc1)c1c2c(cc3sc4ccccc4[n+]13)-c1cccc3cccc-2c13	0	0	0	?	76	70	0	Aptamer quench=0
COc1ccc(C(=O)/C=C2\Sc3ccccc3N2C)cc1	0	0	0	0	0	-	-
CCOc1ccccc1CN1CCN(C/C=C/c2ccc(OC)cc2)CC1CCO (stereo not drawn)	0	0	0	0	0	-	-
Cc1cc(C)n(-c2nc3c(c(=O)[nH]c(=O)n3C)n2CC(O)COc2ccc(Cl)cc2Cl)n1 (stereo not drawn)	0	0	0	0	72	0	0
CC1(C)CC(NC(=S)Nc2ccc(S(N)(=O)=O)cc2)CC(C)(C)N1	0	0	0	0	72	0	0
SMILES	PERK inh	PABP polyA inh	PABP1 MLLE inh	eIF4H FP inh	GRK2 inh	GRK2 CP1	Aptamer quench SP	others
Cc1cc(C)n(/N=C/c2c[nH]c3ccccc23)c(=O)c1C#N	0	0	0	0	65	0	0
COc1ccc(-c2c(C)oc3cc(O)cc(O)c3c2=O)cc1OC	0	0	0	0	50	0	0
CNC(=O)c1[nH]cnc1C(=O)Nc1cccc(Cl)c1	-	-	0	-	91.0	93.3	0	Aptamer quench=0
CCN1CCN(CC(=O)N/N=C/c2ccc(F)cc2F)CC1	0	0	0	0	0	-	-
O=C(CSc1nc2[nH]ncc2c(=O)[nH]1)Nc1ccc(OC(F)(F)F)cc1	-	-	0	-	65	0	0
CC1CC(C)CN(C(=O)c2cn(C)c3ccc(S(=O)(=O)N(C)C)cc3c2=O)C1 (stereo not drawn)	0	0	0	0	86	0	0
CC1CN(CCc2ccccc2)c2nc3c(c(=O)n(C)c(=O)n3C)n2C1 (stereo not drawn)	-	0	0	0	0	-	-
COCC(=O)N(C)C[C@@H]1Oc2cc(-c3ccc(F)cc3)ccc2S(=O)(=O)N([C@H](C)CO)C[C@H]1C	-	-	0	-	-	-	-
CCCCN(C)C(=O)c1cc2c(Cl)nc3ccccc3c2s1	-	0	0	0	49	0	0
COc1cccc(C2=NO[C@@H]3C(=O)N(c4ccc5c(c4)OCCO5)C(=O)[C@H]23)c1OC	0	0	0	0	0	-	-	GRK2 CP2=0;FAM quench SP=0
N=c1c(S(=O)(=O)c2ccc(Br)cc2)cc2c(=O)n3ccccc3nc2n1Cc1ccccc1	-	0	0	0	0	-	-
Cc1cccc(C)c1NC(=O)Nc1cccs1	0	0	0	0	0	-	-
COc1cc(C(=O)NCc2nnc(SCC(=O)Nc3cc(C)on3)o2)cc(OC)c1OC	0	0	0	0	74	0	0
O=C(NCc1ccccc1)c1cccc(COc2ccccc2Cl)c1	0	0	0	0	0	0	0
COCc1c(C(=O)NCc2ccccc2CN2CCCC2)oc2ccccc12	-	-	0	-	0	-	-
CCOC(=O)c1sc(NCc2ccco2)c(-c2nc3ccccc3s2)c1N	0	0	0	0	68	70	0	Aptamer quench=0
O=C(CN1CCc2ccccc21)NC(=O)NCc1ccccc1	0	0	0	0	42	70	0	Aptamer quench=0;FAM quench DR=0
O=C(NC1CCCc2ccccc21)c1cccc(S(=O)(=O)N2CCN(c3ccccc3)CC2)c1 (stereo not drawn)	0	0	0	0	0	0	0
CNC(=O)C[C@@H]1C(=O)N(c2ccc(OC)cc2)CC1(C)C	-	-	0	-	-	-	-
COc1cccc(CN2CCC(C(=O)N3CCN(c4ccccc4F)CC3)CC2)c1OC	0	0	0	0	60	-	-	GRK2 CP2=0;FAM quench SP=0
CC(C)(C)c1ccc(C(=O)NNC(=O)C(=O)N2CCCCC2)cc1	0	0	0	0	0	-	-
